Reference: PubChem BioAssay AID504845 (National Center for Advancing Translational Sciences (NCATS), 2011)
Values joined by “and” are separate entries in the source; they are usually repeats but may differ in a detail not shown here. Equal values may be shown once. Among all 390,000 compounds or so, about 150 (0.038%) were called active. Inconclusive results (about 3%) are left out. Calls follow the shape of the dose curve; as a rule, active = well fitted inhibition curve with a large enough effect; inconclusive = small, poorly fitted or top-dose-only effect; inactive = no such curve, though single readings can be large or run the other way. Many of the other results were omitted from the sample, so actives are more common in it than they were. A structure can be active in one record and inactive in another.

target: Regulator of G-protein signaling 4 (Homo sapiens) (UniProt P49798); test: Inhibitors of Regulator of G Protein Signaling (RGS) 4: qHTS; settings: Transcreener GDP fluorescence polarization, RGS4-accelerated GTP hydrolysis; series mostly up to 114 µM; activity change, negative = inhibition: at the top concentration; also: nearly all actives have a fitted effect of over 75% in size
Method in brief: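 MLSMR compounds (23 nl, pin-transferred) preincubated 10 min at room temperature with a 500nM (2x) first reagent, then RGS4 at 900nM (2x) plus Transcreener GDP mix added; fluorescence polarization (620/688 nm) read before and after 90 min at 30 °C.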
% is scaled to controls: 0 for no effect and ±100 for the full control effect; potency is read from the fitted curve at half-maximal effect.

Regulator of G-protein signaling 4 (Homo sapiens), sequence (P49798 whole entry, looked up): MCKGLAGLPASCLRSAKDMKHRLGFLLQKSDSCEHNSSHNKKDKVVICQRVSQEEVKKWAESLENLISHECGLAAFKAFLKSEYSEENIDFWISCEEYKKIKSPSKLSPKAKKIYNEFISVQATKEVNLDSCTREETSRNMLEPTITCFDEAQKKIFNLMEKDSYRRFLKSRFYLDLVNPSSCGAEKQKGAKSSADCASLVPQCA

Activity change, negative = inhibition, inactive:
CCCN1CCC(=O)N(C(CSc2ccc(OC)cc2)Cc2ccccc2)CC1 (stereo not given) -16.1%
CCOC(=O)c1c(C)[nH]c(CCC(=O)NCCCN2CCN(c3cccc(Cl)c3)CC2)c1C -21.8%
COc1cccc(CNCCSc2nnnn2C)c1OCc1ccccc1Cl -5.25%
CCC(=O)Nc1cccc(C(=O)OCc2cc(=O)n3nc(CC)sc3n2)c1 -4.68%
COc1ccc(Cc2nc3ccc(C(=O)NCc4ccccc4C)cc3o2)cc1 1.01%
Cc1ccc(NC(=O)CCCn2c(=O)c3cccn3c3ccccc32)cc1Cl 7.61%
CCCSc1ncc(Cl)c(C(=O)Nc2sc3c(c2C(=O)NCCOC)CCCC3)n1 20.4%
Cc1ccccc1CNC(=O)c1cccc(NC(=O)c2nsc3ccccc23)c1 -2.43%
C=Cc1ccc(Cn2c(C(=O)O)c(CNC3CCCC3)c3ccc(C)cc32)cc1 8.65%
CCC1=Nc2cc(C(=O)NCC(C)c3ccccc3)ccc2Sc2ccc(C)cc21 (stereo not given) -7.58%
O=[N+]([O-])c1ccc(S(=O)(=O)N2CCN(c3nc(-c4ccccc4)nc4ccccc34)CC2)cc1 9.46%
Cc1ccc2oc3c(c(=O)c2c1)C(c1ccc(O)cc1)N(Cc1ccc2c(c1)OCO2)C3=O (stereo not given) -8.31%
O=C(c1cccc(Br)c1)N1CCN(Cc2cc(=O)n3nc(-c4ccccc4)sc3n2)CC1 3.64%
Cc1nn(C(C)C(=O)Nc2ccc(C(C)C)cc2)c(=O)c2c1sc1ccccc12 (stereo not given) -6.31%
O=S(=O)(c1ccc2nc(NCc3ccccc3Cl)ccc2c1)N1CCCCC1 0%
COCCNS(=O)(=O)c1cc(-c2nn3c(C)nnc3c3ccccc23)ccc1C -16.3%
Cc1ccccc1CSCCNC(=O)C1CCN(S(=O)(=O)Cc2ccccc2)CC1 23%
Oc1ccc(Br)cc1C1C=C(c2ccc3c(c2)OCO3)NC(c2ccc(Cl)cc2)N1 (stereo not given) -36%
CCc1cc2c(cc3c(=O)n(CC(=O)NCc4cccc(Cl)c4)nc(CC)n32)s1 19.3%
Cc1ccc(-c2onc(C)c2C)cc1S(=O)(=O)Nc1ccccn1 -2.85%
C=CCCN(C(Cc1ccccc1)C(=O)OC)S(=O)(=O)c1cc(Br)ccc1Br (stereo not given) -0.629%
COc1ccc(-c2cccc(NS(=O)(=O)c3cc(C)c(OC)c(C)c3C)c2)nn1 -39.8%
CC(C)CC(NS(=O)(=O)c1ccc2c(c1)oc(=O)n2C)C(=O)NCc1ccccc1Cl (stereo not given) 9.93%
COc1ccc(CCCOC(Cn2ccnc2)c2ccc(OC)cc2)cc1 (stereo not given) 360% [at 56.9 µM]
O=C1CC(c2ccccc2)CC2=C1C(c1ccco1)n1nc(C(F)(F)F)nc1N2 (stereo not given) 12.1%
COc1ccc(Cn2c(=O)[nH]c3cc(C(=O)N4CCN(C(=O)c5ccco5)CC4)ccc3c2=O)cc1 -26%
CCC(=O)N1CCc2cc(Br)cc(S(=O)(=O)CCC(=O)NCCc3ccc(OC)c(OC)c3)c21 -31.3%
COc1ccc2c(C)c(CCC(=O)NCc3ccc(OC)c(OC)c3)c(=O)oc2c1 -14.1%
Cc1c(C(=O)NCc2ccccc2Br)oc2ccc3c(c12)C(=O)CC(C)(C)O3 7.56%
COc1ccc(OC)c(NC(=O)CSC2=Nc3ccccc3C3=NC(CC(=O)NCCc4ccccc4)C(=O)N23)c1 (stereo not given) 16.3%
Cc1cc2c(cc3c(SCc4cccc(Cl)c4)nnc(C)n32)o1 4.36%
O=C(Nc1ccc2c(c1)OCO2)c1cc(-c2cccc(Cl)c2)on1 5%
Cc1ccc(-n2ncc(C(=O)N(C)Cc3ccccc3)c2-n2cccc2)cc1 12.5%
Cc1ccc(Nc2nnc(-c3ccc(C)c(S(=O)(=O)N4CCCCC4)c3)c3ccccc23)cc1 -9.78%
COc1ccccc1CNC(=O)Cn1nc(C)c2nn(-c3ccc(Cl)cc3)c(C)c2c1=O 18.3%
Cc1ccc(-n2c3nc(=O)[nH]c(=O)c-3cc3c(Cl)cccc32)cc1 -2.68%
COc1ccc(C2CC(O)(c3ccccc3)Oc3cc(C)cc(C)c32)cc1 (stereo not given) -13.5%
COc1ccc(-c2c(C)c3ccc(O)c(CN4CCCC4)c3oc2=O)cc1OC -3.02%
CC1CC2C3CCC4=CC(=O)C=C[C@]4(C)[C@@]3(F)[C@@H](O)C[C@]2(C)[C@@]1(O)C(=O)CO (stereo not given in full) 13.2% [at 56.9 µM]
Cc1cc2oc(C(=O)N(Cc3ccc(Cl)cc3)Cc3ccco3)c(C)c2cc1Cl 30%
Nc1ccc2c3c(cccc13)C(=O)NC2=O -13.2% [at 56.9 µM]
CCOC(=O)c1[nH]c(C)c(CCC(=O)NCc2ccccc2C)c1C 19.7%
Cc1cccc(-n2c(SCC(N)=O)nc3c(oc4ccccc43)c2=O)c1 -0.746%
Cc1cccc(NC(=O)CN(c2ccc(C(C)C)cc2)S(=O)(=O)c2c(C)nn(C)c2C)c1C 5.91%
COc1cccc(N=C2SC(C(=O)Nc3cccc(Cl)c3)CC(=O)N2C)c1 (stereo not given) 13.4%
Cc1nc(SCC(=O)N2CCN(c3ccccc3)CC2)[nH]c(=O)c1C 19.3%
COC(=O)c1cc2occc2n1Cc1nc(-c2ccc(C)cc2)oc1C 12.1%
O=C(Nc1cc(C(F)(F)F)ccc1Cl)c1ccc2c(c1)CCN2S(=O)(=O)c1ccccc1 0.535%
O=C(NCCCO)c1nn(-c2ccc(Cl)cc2)nc1CO 28%
Cc1c(CCNC(=O)c2ccc(C(F)(F)F)cc2)sc2nc(-c3ccc(F)cc3)nn12 -4.84%
Cc1cccc(-c2cc(=O)c3cc(C)ccc3o2)c1 -644% [at 56.9 µM, above what the read-out allows, likely interference]
C=CC1(C)CC(=O)C2(O)C(C)(O1)C(OC(C)=O)C(O)C1C(C)(C)CCC(O)C12C (stereo not given) -6.89% [at 56.9 µM]
Cc1ccc(/C(=C/CN2CCCC2)c2ccccn2)cc1 7.32% [at 56.9 µM]
CC(N)(C(=O)O)c1ccc(-c2nn[nH]n2)cc1 (stereo not given) 10% [at 56.9 µM]
Cc1ccc(C)c(N2CCN(C(=O)Cn3nc(C)c4sc5ccccc5c4c3=O)CC2)c1 -5.5%
Cc1ccc(Nc2ccc3cc(S(=O)(=O)N4CCCCC4)ccc3n2)cc1F -14.4%
COC(=O)c1ccc(C2C(C(=O)Nc3ccccc3)=C(C)Nc3nc4ccccc4n32)cc1 (stereo not given) 12.3%
Cc1ccc(C)n1-c1nnc(N2CCC(C(=O)NCc3ccccc3Cl)CC2)s1 0.173%
COc1ccc(-n2c(SCC(N)=O)nc3c(oc4ccccc43)c2=O)cc1 -18.4%
CCOC(=O)c1cccc(NC(=O)C(Cc2ccccc2)NS(=O)(=O)c2cccc3nsnc23)c1 (stereo not given) -4.55%
Cc1ccc2nc(/C(C#N)=C/c3ccc(-c4ccc(C(=O)OC(C)C)cc4)o3)[nH]c2c1 2.62%
Cn1c(=O)c2c(nc(SCC(=O)Nc3ccc(F)cc3)n2Cc2ccccc2)n(C)c1=O -15.8%
COc1cc(OC)c2c(C)cc(=O)oc2c1C(CCN1CCCCC1)c1ccc(N(C)C)cc1 (stereo not given) 0.18%
O=C(NCC(c1ccc(Cl)cc1)N1CCOCC1)c1ccccc1F (stereo not given) -11.4%
COc1ccc(NC(=O)c2ccc3nc(C(C)C)oc3c2)cc1OC -2.42%
Cc1cccc(C(=O)NCCc2nc3ccccc3n2Cc2ccccc2Cl)c1 -14.7%
CCOC(=O)c1ccc(NC(=O)Cn2c(=O)n(-c3ccc(C)cc3)c(=O)c3c2cnn3C)cc1 2.84%
C#CCOc1ccc(C2CC(=O)Nc3c2c(C)nn3-c2nc(C)cc(C)n2)cc1 (stereo not given) -13.7%
O=C1C2C(c3ccccc3)CC=CC2C(c2ccoc2)N1Cc1ccccc1 (stereo not given) -10.6%
CC(C)S(=O)(=O)c1oc(-c2ccc(F)cc2)nc1S(=O)(=O)c1ccc(F)cc1 -17.3%
CC(C)Sc1oc(-c2cccs2)nc1S(=O)(=O)c1ccc(Cl)cc1 -16.4%
COc1ccc(C2Nc3ccc(NC(=O)COC(C)=O)cc3C(=O)N2Cc2ccccc2)cc1COc1ccc(NC(C)=O)cc1 (stereo not given) 0.54%
COC(=O)CCc1ccccc1S(=O)(=O)N(CCC(=O)OC)Cc1ccccc1 -18.2%
O=S(=O)(NCC(c1ccccc1)N1CCc2ccccc21)c1ccccc1 (stereo not given) -21.4%
COc1ccc(CNC(=O)Cn2nnc(-c3ccccc3F)n2)cc1 -28.6%
CCOc1ccc(NC(=O)CC2C(=O)N(c3cccc(OC)c3)C(=O)N2C2CCCCC2)cc1 (stereo not given) 33.4%
CCn1c(CN2CCC(C)CC2)nc2cc(NC(=O)c3ccccc3[N+](=O)[O-])ccc21 -7.66%
CCOc1ccc(S(=O)(=O)c2cn(Cc3ccccc3)c3ccc(OCC)cc3c2=O)cc1 1.09%
O=C(NCCc1ccccc1)c1ccc2c(c1)N(Cc1ccc(F)cc1)C(=O)c1ccccc1S2(=O)=O -0.894%
CCc1ccc(CN(Cc2ccco2)C(=O)c2ccccc2Cl)cc1 -1.34%
NC(=O)CSc1nc2c(oc3ccccc32)c(=O)n1Cc1ccccc1 -46.5%
CCCNC(=O)C(CC)n1nc(CC)n2c(cc3oc(C)cc32)c1=O (stereo not given) 30%
O=C(NCCc1ccc(Cl)cc1)C1CCCN1C(=O)NCc1ccccc1 (stereo not given) 0.986%
CCNS(=O)(=O)c1ccc(NC(=O)CSc2nc(-c3ccco3)cc(C(F)(F)F)n2)cc1 1.04%
Cc1ccc(-c2cn3c(n2)sc2cc(C(=O)NCCCc4ccccc4)ccc23)cc1 17.8%
CC1CCCN(S(=O)(=O)c2ccc3[nH]c(=O)cc(C(=O)NCCc4ccc(Cl)cc4)c3c2)C1 (stereo not given) -8.74%
Cc1ccc2ccc3c(c2n1)NS(=O)(=O)c1ccccc1-3 -16.3%
CCN(CC)/[N+]([O-])=N/Oc1cc(O/[N+]([O-])=N/N2CCCC2CO)c([N+](=O)[O-])cc1[N+](=O)[O-] (stereo not given) -53.1%
O=S(=O)(c1cccc(C(F)(F)F)c1)N1CCN(c2nc(-c3cccs3)nc3ccccc23)CC1 -10.2%
CCc1cc2c(cc3c(=O)n(CC(=O)N4CCN(c5cc(Cl)ccc5C)CC4)nc(CC)n32)s1 10.4%
O=C(c1ccc(F)cc1)C1CCN(CCCCc2ccccc2)CC1 80.5% [at 56.9 µM]
Cn1c(=O)c2c(n3c4ccccc4nc13)NC(=O)CC2c1cccc(Cl)c1 (stereo not given) -17.3%
Cc1oc2ccc(O)c(CN3CCC(C)CC3)c2c1C(=O)Nc1ccccc1 15.4%
O=C(Nc1c(C(=O)N2CCN(c3ccc(F)cc3)CC2)oc2ccccc12)c1ccco1 12.6%
COc1ccc(-c2ccc(C3C4C=CCCC4(C)C(=O)N3Cc3ccccc3)c(F)c2)cc1OC (stereo not given) -8.45%
Cc1ccc(C)c(S(=O)(=O)n2nc(C)c(S(=O)(=O)N3CCC(C)CC3)c2C)c1 1.81%
CCN(CC)CCNC(=O)CN1N=C(c2ccc(OC)cc2)CCC1=O -1.33%

Potency, inactive and 23.8 µM (active):
CC[C@@H]1Cc2cc(O)ccc2C2=C1c1ccc(O)cc1C[C@H]2CC

Potency, inactive:
Cc1ccc(NC(=O)c2cccc(N(C)C)c2)cc1NC(=O)c1ccc(O)cc1

Potency, inactive and 16.8 µM (active):
Oc1cc2c(cc1O)CN(C(=S)NCCc1ccc(Cl)cc1)CCC2
